# Screening results (PubChem BioAssay)
# A selection: hits, their analogues and other compounds. The true share with any hit is near 2.4%.
# D2 ag-1 = agonists of human D2 dopamine receptor (beta-arrestin) | DiscoveRx PathHunter D2 beta-arrestin, luminescence, 90 min; 100% = 57 uM dopamine signal | activation, % (no concentration beside the values) | AID 624465 | 0.084% of 360,000 active; in the data active = activation above about 40%
# Target sequence (P14416 whole entry, looked up): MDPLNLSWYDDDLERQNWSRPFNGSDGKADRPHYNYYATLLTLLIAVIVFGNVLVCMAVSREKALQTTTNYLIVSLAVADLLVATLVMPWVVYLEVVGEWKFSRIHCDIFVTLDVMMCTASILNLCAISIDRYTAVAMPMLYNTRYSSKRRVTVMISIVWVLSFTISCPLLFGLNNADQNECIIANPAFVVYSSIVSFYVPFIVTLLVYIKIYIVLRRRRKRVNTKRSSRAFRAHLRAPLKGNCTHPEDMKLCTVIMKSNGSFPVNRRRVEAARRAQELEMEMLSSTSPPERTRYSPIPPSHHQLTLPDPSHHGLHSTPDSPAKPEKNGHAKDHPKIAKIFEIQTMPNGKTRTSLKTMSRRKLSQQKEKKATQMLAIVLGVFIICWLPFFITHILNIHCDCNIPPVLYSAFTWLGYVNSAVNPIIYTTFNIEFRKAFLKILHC
#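 Agonist mode: compounds alone added to overnight-plated D2 PathHunter cells for 90 min at 37 C, with 57 uM final dopamine (EC100) defining full response. Beta-arrestin recruitment detected by chemiluminescent reagent, read after 1 h at ambient temperature.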
# D2 PAM-1 = human D2 receptor positive allosteric modulation; P14416; DiscoveRx D2 beta-arrestin cells, luminescence, 90 min; 100% = 57 uM dopamine signal; potentiation, % (no concentration beside the values); 0.23% of 360,000 active; in the data active = potentiation above about 50%
#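 D2 cells co-treated with compound plus 50 nM dopamine (EC20) for 90 min at 37 deg C to detect potentiation. Beta-arrestin recruitment was read as enzyme-fragment luminescence after 1 h at ambient temperature. Full response was set by 57 uM dopamine.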
# D2 antag = antagonizes the human D2 dopamine receptor | inhibition, % at 10 µM | HEK293 TREx D2 cells, calcium flux, dopamine EC80 | 2% of 340,000 active | AID 485344; in the data active = inhibition above about 30%; inactive = below that, where a call was filed; note: 0% is about no effect
#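 Cells plated overnight at 30 C with tetracycline; no-wash calcium dye, 30–90 min RT; 10 s baseline; compound pinned; 180 s read; EC80 dopamine added; another 180 s read.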
# D2 PAM-2 = D2 dopamine receptor (human) potentiation | P14416 | potentiation, % at 10 µM | 0.34% of 340,000 active | HEK293 T-REx D2, calcium flux, EC20 dopamine potentiation;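 active = potentiation over 3 SD above the plate norm, cut at about 30% in these data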; note: 0% is about no effect
#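 Calcium flux readout, no-wash dye, 1 read/s. Inducible HEK293 Trex D2 line, overnight 30 C. Compound alone 180 s (agonist flags), then EC20 dopamine, another 180 s to score potentiation.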
# D2 ag-2 = activates the human D2 dopamine receptor. P14416. HEK293 T-REx D2 cells, calcium flux agonist mode. activation, % at 2 µM. 0.53% of 340,000 active;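 active = activation over 3 SD above normal in the single-dose calcium agonist read, cut at about 30% in these data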; note: 0% is about no effect
#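 Agonism is scored from calcium flux in a force-coupled, inducible HEK293 cell line expressing D2, read kinetically for 180 s after compound addition against dopamine controls.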
# The depositor's hits bear a star; ? = inconclusive; . = no result given.
SMILES,D2 ag-1,D2 PAM-1,D2 antag,D2 PAM-2,D2 ag-2
CN(C)/C=C(/C(=O)c1ccc(Cl)cc1)S(=O)(=O)c1ccc(Cl)cc1,-0.2,-12.3,1.1,15.3,0.0
CC(=O)c1ccc(NC(=O)[C@@H]2CCCN2C2=NS(=O)(=O)c3ccccc32)cc1,1.1,-3.1,37.2*,14.2,-0.2
Cc1ccc(C)c(OCCCNC2CCCC2)c1C,-5.6,-3.5,-3.3,6.9,-1.7
O=C(Oc1cccc(C(=S)N2CCOCC2)c1)c1cc([N+](=O)[O-])cc([N+](=O)[O-])c1,40.7*,24.8,3.3,-0.6,0.5
COc1ccccc1COC(=O)c1cccc(S(=O)(=O)N2CCCC2)c1,-3.4,-27.8,41.7*,7.4,-0.2
COc1cc(OC)c(N(C)C(=O)c2c(C)oc3ncn(CC(C)C)c(=O)c23)cc1Cl,.,.,.,2.5,1.1
Cc1cccc(N2CCN(CC(O)COc3ccccc3Cl)CC2)c1 (stereo unspecified),-5.4,-53.4,71.1*,-23.9,8.8
COc1ccc(CCC(=O)Nc2cc3c4c(c2)CCC(=O)N4CCC3)cc1,-4.2,3.7,0.6,-4.6,0.0
O=C(NCCN1CCOCC1)c1cccc(Cl)c1,-3.1,-9.3,32.7*,-16.0,2.3
Cc1cc(NC(=O)c2ccccc2)ncc1NC(=O)c1cccs1,2.4,-2.7,36.4*,1.2,-0.9
Cc1cc2nn(-c3ccccc3)nc2cc1NC(=O)COc1ccc(Cl)cc1,.,.,.,-2.3,-0.3
CC1OC(O[C@H]2CC[C@]3(C)C4C=C[C@]56OC[C@@]7(CC[C@@H](C)[C@H](C)C75)[C@H](O)C[C@@]6(C)[C@]4(C)CC[C@H]3C2(C)C)C(OC2OC(CO)C(O)C(O)C2OC2OCC(O)C(O)C2O)C(O)C1O (stereo partly specified),.,.,35.1*,-14.1,43.0*
O=S(=O)(c1ccc(-c2csc(=Nc3ccc(F)cc3)n2CCCCCCO)cc1)N1CCCC1,.,.,.,12.1,.
Cc1ccc2c(=O)cc(C(=O)Nc3c(C(=O)c4ccccc4)oc4ccccc34)oc2c1,.,.,.,-4.2,1.1
COc1ccc(/C=N/NC(=O)c2nn(-c3ccccc3)c(=O)c3c(N)scc23)cc1,6.7,23.5,-2.3,-3.1,-0.1
COc1cc(CNC[C@H]2O[C@@H](n3ccc(N)nc3=O)[C@H](O)[C@@H]2O)ccc1OCc1ccc(C)cc1,-9.2,1.4,.,.,.
COc1ccc(CCC(C)Nc2ccccc2F)cc1 (stereo unspecified),-1.0,0.1,-17.7,5.4,-0.9
O=C(CSc1ncnc2c1nnn2-c1ccc(F)cc1)NCC1CCCO1 (stereo unspecified),-2.9,-7.2,0.6,6.6,0.2
Cc1ccc(C)c(OCC(=O)N(Cc2nnc(-c3ccccc3Cl)o2)C2CC2)c1,-1.7,-2.4,33.4*,0.6,1.9
COc1cccc(/C=C2\CCC(C3CCCC3)C2=O)c1OC (stereo unspecified),3.6,14.6,-3.6,-6.1,-0.8
CCCCC(=O)Nc1nnc(S(=O)(=O)N(CC)c2ccc(OC)cc2)s1,5.6,-2.2,8.6,-5.6,0.1
CCCn1c(N)c(C(=O)CSc2nnc(-c3cccs3)n2C2CC2)c(=O)[nH]c1=O,48.4*,20.3,.,.,.
CCOC(=O)Cn1nc(-c2ccccc2)c2cnc3ccc(OCC)cc3c21,.,.,.,21.6,-1.2
CCc1ccc(N(C(=O)CCC(=O)Nc2cc(C)on2)C(C(=O)NC2CCCC2)c2ccco2)cc1 (stereo unspecified),-5.2,-15.7,33.5*,10.6,-0.9
CCCCN(C(=O)c1cc(-c2ccco2)nc2ccccc12)c1c(N)n(CCC)c(=O)[nH]c1=O,-1.9,-4.2,-28.2,3.2,-0.4
SMILES,D2 ag-1,D2 PAM-1,D2 antag,D2 PAM-2,D2 ag-2
O=C(NCc1ccc(F)cc1)c1cc(C2CCCCN2S(=O)(=O)Cc2ccccc2)on1 (stereo unspecified),-2.6,-10.8,.,.,.
CC1(C)CC(=O)c2cc(OCC(=O)NCCCN3CCN(c4ccccc4F)CC3)ccc2O1,?,3.7,81.8*,-25.3,77.8*
COC(=O)CCN1CCC(c2cc(-c3cccc(C(F)(F)F)c3)n[nH]2)CC1,-3.4,-9.6,-26.8,-8.5,1.1
CC1CN(CC(=O)Nc2ccc(Br)cn2)CC(C)O1 (stereo unspecified),2.5,2.3,-19.5,12.6,2.1
CN(CC(=O)Nc1ccc(S(=O)(=O)N2CCCC2)cc1)Cc1ccc(Cl)cc1Cl,?,63.8*,11.7,5.6,0.3
COCCN1C(=O)CCC1(C)C(=O)Nc1ccc2c(c1)OCCO2 (stereo unspecified),-4.3,0.6,.,.,.
O=C(Nc1cccnc1)c1ccc(CN2CCc3ccccc3C2)cc1,-0.8,-36.5,65.8*,-23.3,2.8
CC(=O)c1cccc(NC(=O)CSc2nnnn2C2CCCC2)c1,-2.1,-6.4,.,.,.
CN1CCN(CCC(=O)Nc2cccc(Br)c2)CC1,-0.9,-10.5,7.4,-14.3,0.4
CCCCCCn1c(=O)[nH]c2nc3cc(N)ccc3nc2c1=O,5.9,59.9*,32.0*,2.7,84.9*
COC(=O)NCC(c1ccc2c(c1)OCO2)N1CCN(c2ccccc2)CC1 (stereo unspecified),0.9,-19.2,-15.6,1.7,6.5
CC(=O)N1CCN(c2ccc(S(=O)(=O)N3CCCCC3)cn2)CC1,-0.3,7.7,37.7*,3.5,0.8
O=C(/C=C/[C@H]1O[C@@H](n2ccc(=O)[nH]c2=O)[C@H](O)[C@@H]1O)NCc1cccc2ccccc12,-3.4,-1.3,.,.,.
CC1CCCN(C2=C(Cl)C(=O)N(c3cccc(Cl)c3)C2=O)C1 (stereo unspecified),-3.4,-4.8,44.1*,1.2,0.5
COc1cc(C=O)cc(Br)c1OCC(N)=O,-5.9,-8.9,34.2*,1.5,-0.7
Cn1c(O)c(/C=C2\C=Nc3ccccc32)sc1=Nc1ccc(C(=O)O)cc1,-1.1,-4.2,-9.2,0.9,0.1
Cc1ccc(CNC(=O)Cn2c(=O)ccc3cc(S(=O)(=O)N4CCC(C)CC4)ccc32)cc1,.,.,.,1.2,-2.8
Cc1cc(C)c(NC(=O)CCCn2c(=O)oc3ccccc32)c(C)c1,-2.9,-1.3,33.1*,4.0,0.0
COc1ccc(C)cc1NC(=O)NC1CCCc2ccccc21 (stereo unspecified),-5.4,-14.6,-3.4,0.9,-1.4
COc1ccccc1N1CCN(C(=O)C2CCN(S(=O)(=O)c3cnc[nH]3)CC2)CC1,.,.,.,-1.6,-0.6
COc1ccc(-c2nc3c(C)cc(Br)cn3c2Cc2cccc(Cl)c2)cc1OC,-6.8,-7.1,.,.,.
Cc1ccccc1NS(=O)(=O)c1ccc(C)c(NS(C)(=O)=O)c1C,2.5,-6.3,32.8*,-13.4,0.4
CC1=Nc2ccccc2/C1=C\c1sc(Nc2ccc(C)cc2)nc1O,-0.5,-40.7,61.0*,-25.7,0.4
